# In PubChem BioAssay (NCATS):
# Records with an inconclusive call do not appear. Where a call stands in place of a potency, no number is given. Active and inactive are the calls of the source. Calls come from the whole dose curve; as a rule, active = well fitted curve in the direction sought with a large enough effect; inconclusive = small, poorly fitted or top-dose-only effect, or another doubt; inactive = no such curve, though single readings can be large; an effect the other way counts as inactive or inconclusive.
# Tests used:
# [1] = tested on: Zika virus NS2B-NS3 protease (linked); assay: 384 well plate NINDS AMC confirmatory qHTS for Zika virus inhibitors (AID 1347163); conditions: Recombinant NS2B-NS3 protease, Ac-VKTGKR-AMC fluorescence; series mostly up to 1 mM; note: nearly all actives have a fitted effect of over 50% in size; note: potency is the fitted concentration of half-maximal effect
# How it was run: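 Linked protease 5/30/60 nM final; cpds up to 1 mM final, ~15 min preinc. Substrate Ac-VKTGKR-AMC 30 microM final. RT, dark, 25 min; FI ex 355/em 460; normalized to no-enzyme/no-inhibitor ctrls.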
# [2] = tested on: Zika virus NS2B-NS3 protease (linked construct); assay: 384 well plate NINDS Rhodamine confirmatory qHTS for Zika virus inhibitors (AID 1347164); conditions: rhodamine-110 peptide substrate fluorescence; note: potency is the fitted concentration of half-maximal effect; nearly all actives have a fitted effect of over 65% in size
# How it was run: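 Cleavage of Ac-LKRR-Rhodamine 110 (10 microM final) by linked protease (final 5, 30 or 60 nM) was followed as fluorescence at 485/538 nm after 25 min, room temperature, dark. Compounds preincubated ~15 min.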
# [3] = Vero cells viability qHTS for Zika virus inhibitors (AID 1347167); conditions: cytotoxicity counter-screen (Zika); series mostly up to 45.9 µM
# How it was run: (§1)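 Counter-screen for cytotoxicity of hits from NS2B-NS3 protease qHTS. Overnight-attached cells (2.5 x 10^5 cells/mL, DMEM/4% FBS) were dosed in titration, incubated 24 to 48 hours, then assayed by CellTiter Glo.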
# [4] = qHTS to identify inhibitors of the type 1 interferon - major histocompatibility complex class I in skeletal muscle: primary screen against the NCATS Pharmaceutical Collection (AID 1347407); conditions: human skeletal muscle cells, IFN-b-induced MHC-I HiBiT luminescence, 24 h; series mostly up to 45.9 µM;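 note: luminescence of HiBiT knocked into endogenous HLA-B as interferon-induced MHC class I level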; note: potency is the fitted concentration of half-maximal effect
# How it was run: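 A qHTS format is used: 8-point, 1:5 compound series with 46 uM top final concentration, applied alongside 4 ng/ml IFN-beta to HLA-B*08:01-HiBiT knock-in myoblasts. Luminescence is measured after 24 h treatment.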
# [5] = target: Protein phosphatase 1D (Homo sapiens) (UniProt O15297); assay: RapidFire Mass Spectrometry qHTS Assay for Modulators of WT P53-Induced Phosphatase 1 (WIP1) (AID 1347424); conditions: WIP1 dephosphorylation of phosphopeptide, RapidFire MS; series mostly up to 63 µM;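 note: amount of dephosphorylated VEPPL-S-QETFS peptide product formed by WIP1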; note: potency is the fitted concentration of half-maximal effect
# Sequence of Protein phosphatase 1D (Homo sapiens) (O15297 whole entry, looked up): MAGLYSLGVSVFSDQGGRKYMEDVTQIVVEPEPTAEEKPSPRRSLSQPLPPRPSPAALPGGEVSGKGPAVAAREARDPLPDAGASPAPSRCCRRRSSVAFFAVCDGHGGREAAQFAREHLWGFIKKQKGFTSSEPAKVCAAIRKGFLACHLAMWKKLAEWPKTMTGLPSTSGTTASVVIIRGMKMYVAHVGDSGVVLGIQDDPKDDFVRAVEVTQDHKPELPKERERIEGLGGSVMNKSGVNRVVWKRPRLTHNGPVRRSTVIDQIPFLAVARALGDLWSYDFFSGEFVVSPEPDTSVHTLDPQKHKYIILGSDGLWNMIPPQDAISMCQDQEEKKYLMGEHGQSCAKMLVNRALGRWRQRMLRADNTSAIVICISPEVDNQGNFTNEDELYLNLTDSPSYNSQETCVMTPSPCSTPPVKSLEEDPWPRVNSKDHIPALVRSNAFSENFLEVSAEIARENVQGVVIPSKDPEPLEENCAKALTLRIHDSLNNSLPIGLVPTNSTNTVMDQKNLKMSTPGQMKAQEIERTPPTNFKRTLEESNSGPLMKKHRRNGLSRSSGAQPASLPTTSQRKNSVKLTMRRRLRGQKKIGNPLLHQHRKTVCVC
# How it was run: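 WIP1 (10 nM final) was preincubated 1 h at room temperature with compounds in Tris-HCl pH 7.5, 30 mM MgCl2, TCEP, EGTA, BSA; 2 uM VEPPL-pS-QETFS phosphopeptide was added for 5 min, quenched with formic acid, and dephosphorylated product quantified by RapidFire MS.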
# [6] = Primary qHTS for inhibitors of La Crosse Virus (LACV) - induced cell death in SH-SY5Y cells (AID 1508616); conditions: SH-SY5Y LACV cytopathicity rescue, ATP luminescence, 6 d; series mostly up to 4.29 µM;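 note: top concentration of the series differs between compounds; higher means more rescue of cells from virus-induced death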
# How it was run: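 Luminescent ATP readout (ATPLite 1step, 5 min room temperature) measured rescue from LACV-induced death after 6 days of infection at 0.01 MOI; normalized to infected DMSO wells and uninfected DMSO wells.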
# [7] = qHTS to identify inhibitors of the type 1 interferon - major histocompatibility complex class I in skeletal muscle: primary screen against the NCATS Mechanism Interrogation Plate v5.0 (MIPE) Libary (AID 1347411); conditions: iHSKM cells + IFN-b, HiBiT-tagged MHC-I luminescence, 24 h; series mostly up to 45.8 µM; note: nearly all actives have a fitted effect of over 65% in size
# How it was run: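 Immortalized human C25cl48 myoblasts with HiBit knocked into endogenous HLA-B*08:01 were stimulated with 4.0 ng/ml IFN-beta and exposed to compounds (11-point 1:3 titration, top 46 uM final) for 24 hrs at 37 C; HiBiT lytic luminescence measured.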
# [8] = target: Protein phosphatase 1D (Homo sapiens) (UniProt O15297); assay: Rhodamine-PBP qHTS Assay for Modulators of WT P53-Induced Phosphatase 1 (WIP1) (AID 1347425); conditions: recombinant WIP1, Rhodamine-PBP phosphate fluorescence, real-time; series mostly up to 57.5 µM
# How it was run: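 5 nM WIP1 + 10 uM Rh-PBP, 50 mM Tris pH 7.5, 30 mM MgCl2, 1 mM TCEP, 0.1 mM EGTA, BSA; cpds pinned, 1 hr RT; + 10 uM phosphopeptide; fluorescence 1-min reads x 11 min; delta = f1 - f0.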
# [9] = target: Calcium and integrin-binding protein 1 (Homo sapiens) (UniProt Q99828); assay: Primary qHTS for Identification of Calcium Integrin Binding Protein 1 (CIB1) Competitor (AID 1508620); conditions: CIB1-GST / FITC-alphaIIb peptide fluorescence polarization; series mostly up to 114 µM;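 note: GST tagged CIB1 binding a fluorescein labelled alphaIIb integrin peptide tracer; top concentration of the series differs between compounds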
# Sequence of Calcium and integrin-binding protein 1 (Homo sapiens) (Q99828 whole entry, looked up): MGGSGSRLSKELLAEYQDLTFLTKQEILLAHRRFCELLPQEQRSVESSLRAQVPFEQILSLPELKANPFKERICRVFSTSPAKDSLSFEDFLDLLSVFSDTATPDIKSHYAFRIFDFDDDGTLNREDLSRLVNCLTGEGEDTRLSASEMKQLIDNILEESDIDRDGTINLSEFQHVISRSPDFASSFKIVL
# How it was run: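 Fluorescence polarization competition: CIB1-GST (1 uM final) preincubated with compound 15 min at room temperature, then FITC-labeled alphaIIb peptide (100 nM final) added for another 15 min. Polarization read at Ex 480/Em 540.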
# [10] = target: Lysine-specific demethylase 5B (Homo sapiens) (UniProt Q9UGL1); assay: Optimization screen for KDM5B Histone Demethylases FDH coupled qHTS against the LOPAC library (AID 1347166); conditions: KDM5B demethylation, FDH-coupled NADH fluorescence (FDH is formaldehyde dehydrogenase); series mostly up to 57.5 µM
# Sequence of Lysine-specific demethylase 5B (Homo sapiens) (Q9UGL1 whole entry, looked up): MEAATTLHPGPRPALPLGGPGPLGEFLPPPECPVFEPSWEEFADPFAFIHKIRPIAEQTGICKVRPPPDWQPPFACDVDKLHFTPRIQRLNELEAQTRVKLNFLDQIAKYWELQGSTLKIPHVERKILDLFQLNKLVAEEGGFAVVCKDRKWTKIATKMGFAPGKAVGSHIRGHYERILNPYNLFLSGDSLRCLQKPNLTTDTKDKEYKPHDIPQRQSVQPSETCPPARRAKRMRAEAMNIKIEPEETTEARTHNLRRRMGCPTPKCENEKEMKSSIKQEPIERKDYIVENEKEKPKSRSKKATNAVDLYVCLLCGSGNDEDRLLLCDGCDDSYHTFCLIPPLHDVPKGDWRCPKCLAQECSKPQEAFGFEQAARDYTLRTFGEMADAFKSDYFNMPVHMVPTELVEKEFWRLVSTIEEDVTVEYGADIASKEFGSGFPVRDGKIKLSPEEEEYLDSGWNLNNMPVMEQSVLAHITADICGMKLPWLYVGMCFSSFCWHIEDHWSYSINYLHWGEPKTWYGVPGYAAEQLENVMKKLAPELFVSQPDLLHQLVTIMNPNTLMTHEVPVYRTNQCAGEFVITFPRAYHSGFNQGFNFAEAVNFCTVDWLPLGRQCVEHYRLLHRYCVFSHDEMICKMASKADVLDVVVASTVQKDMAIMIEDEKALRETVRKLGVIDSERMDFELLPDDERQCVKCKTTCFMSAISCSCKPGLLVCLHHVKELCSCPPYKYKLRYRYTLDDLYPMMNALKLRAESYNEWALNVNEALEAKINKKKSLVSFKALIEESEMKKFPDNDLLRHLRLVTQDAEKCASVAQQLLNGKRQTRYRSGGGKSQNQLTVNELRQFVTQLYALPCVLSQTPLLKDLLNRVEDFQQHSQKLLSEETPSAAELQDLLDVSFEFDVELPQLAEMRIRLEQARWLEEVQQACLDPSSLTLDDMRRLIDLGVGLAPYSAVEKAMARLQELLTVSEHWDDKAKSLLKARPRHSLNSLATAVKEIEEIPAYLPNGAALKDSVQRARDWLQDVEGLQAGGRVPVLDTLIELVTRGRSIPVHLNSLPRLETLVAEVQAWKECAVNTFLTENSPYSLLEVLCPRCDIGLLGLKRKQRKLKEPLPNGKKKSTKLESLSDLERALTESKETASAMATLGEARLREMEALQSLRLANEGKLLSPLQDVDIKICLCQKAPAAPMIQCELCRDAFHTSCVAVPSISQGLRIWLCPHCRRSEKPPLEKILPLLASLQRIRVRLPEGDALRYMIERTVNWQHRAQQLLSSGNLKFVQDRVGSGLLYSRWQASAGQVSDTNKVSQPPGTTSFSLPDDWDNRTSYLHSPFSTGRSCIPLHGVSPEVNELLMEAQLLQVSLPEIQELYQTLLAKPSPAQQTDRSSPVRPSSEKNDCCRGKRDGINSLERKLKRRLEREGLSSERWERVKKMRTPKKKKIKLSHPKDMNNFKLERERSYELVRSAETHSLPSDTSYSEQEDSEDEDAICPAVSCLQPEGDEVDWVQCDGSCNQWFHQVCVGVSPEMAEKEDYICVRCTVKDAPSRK
# How it was run: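 KDM5BDeltaAP (200nM final) preincubated 10 min with compound, then 12.5uM H3K4Me3, 25uM a-ketoglutarate, ascorbate, Fe(II), NAD+ and FDH added; 50mM HEPES pH 7.5, 0.01% Tween-20. NADH fluorescence (340/450 nm) change over 30 min, room temperature.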
# [11] = qHTS to identify inhibitors of the type 1 interferon - major histocompatibility complex class I in skeletal muscle: primary screen against the NCATS LOPAC collection (AID 1347405); conditions: iHSKM muscle cells, IFN-b-induced MHC-I HiBiT luminescence, 24 h; series mostly up to 45.9 µM;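 note: lytic HiBiT luminescence reporting HLA-B protein level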
# How it was run: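 Immortalized human C25cl48 myoblasts with HiBiT knocked into endogenous HLA-B*08:01 were stimulated with 4.0 ng/ml IFN-beta and given compounds in a 7-point, 1:4.3 titration from 46 uM final; after 24 hrs, lytic HiBiT luminescence was read.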
# [12] = qHTS for inhibitors of adenylyl cyclases using a fission yeast platform: a pilot screen against the NCATS LOPAC library (AID 1347410); conditions: S. pombe CHP2027, fbp1-GFP fluorescence, 18 h, yeast expressing mammalian AC9 and human GNAS; series mostly up to 57.5 µM
# How it was run: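 Inhibition of GNAS-stimulated AC9 activity in S. pombe was inferred from derepression of a PKA-repressed fbp1-GFP reporter, measured as cytometric fluorescence after 18 h at 30C with compounds at up to 57 µM.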
# [13] = Validation qHTS assay for inhibitors of Activation Induced Cytidine Deaminase (AID): UDG Counterscreen signal (AID 1347427); conditions: biochemical UDG counterscreen, fluorescence signal; series mostly up to 115 µM
# How it was run: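 Counterscreen read of UDG activity (2 U/mL, 4/3x) in the FRET deamination format with AID (1 uM, 4/3x), DJC20/DJC23 substrates (250 nM, 4x), 4 h at room temperature. NaOH stop, fluorescence at 560 ex/665 em.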
# [14] = target: Single-stranded DNA cytosine deaminase (Homo sapiens) (UniProt Q9GZX7); assay: Validation qHTS assay for inhibitors of Activation Induced Cytidine Deaminase (AID): AID signal (AID 1347429); conditions: Recombinant AID, FRET ssDNA deamination with UDG, fluorescence; series mostly up to 115 µM
# Sequence of Single-stranded DNA cytosine deaminase (Homo sapiens) (Q9GZX7 whole entry, looked up): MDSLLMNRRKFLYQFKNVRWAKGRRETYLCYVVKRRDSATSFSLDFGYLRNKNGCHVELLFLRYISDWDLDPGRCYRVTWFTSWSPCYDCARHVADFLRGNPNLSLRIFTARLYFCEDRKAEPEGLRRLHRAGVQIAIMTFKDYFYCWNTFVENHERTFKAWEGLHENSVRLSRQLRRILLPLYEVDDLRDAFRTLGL
# How it was run: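 AID and UDG were combined and compounds added at final up to 114 uM, then DJC20/DJC23 FRET substrate was added for 4 hr at room temperature. NaOH was then added for 30 min before fluorescence was read at 540/590 nm.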
# [15] = target: Calcium and integrin-binding protein 1 (Homo sapiens) (UniProt Q99828); assay: Validation qHTS for Identification of Calcium Integrin Binding protein 1 (CIB1) Competitor (AID 1508618); conditions: CIB1-GST / FITC-alphaIIb peptide fluorescence polarization; series mostly up to 114 µM
# How it was run: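 Displacement of FITC-alphaIIb peptide (100 nM) from CIB1-GST (1 uM) is monitored by polarization in quantitative HTS format; buffer carries 5 mM CaCl2 and 125 mM NaCl at pH 7.4, incubations are at room temperature.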
# [16] = HepG2 cells viability qHTS for Zika virus inhibitors (AID 1347168); conditions: Zika counter-screen; series mostly up to 45.9 µM
# How it was run: as §1
# [17] = Tertiary RLuc qRT-PCR qHTS assay for Zika virus inhibitors (AID 1347169); conditions: infected Vero cells, reporter luminescence, 48-72 h; series mostly up to 45.9 µM; note: nearly all actives have a fitted effect of over 55% in size; note: potency is the fitted concentration of half-maximal effect
# How it was run: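 Inhibition of ZIKV-RLuc replication in Vero cells, read as Renilla luminescence 1-1.5 hrs after live-cell substrate addition, following 48-72 hrs infection at MOI 1-2 in presence of compound.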
structure (smiles),measurement,setting,value
CCc1oc2ccccc2c1C(=O)c1cc(Br)c(O)c(Br)c1,Potency,[1],79.4 µM (active)
same,Potency,[2],28.2 µM (active)
same,outcome,[3],inactive
same,Potency,[4],inactive
same,Potency,[5],6.31 µM (active)
same,outcome,[6],inactive
CC(=O)O[C@H]1C[C@@H]2CC[C@@H]3[C@H](CC[C@@]4(C)[C@H]3C[C@H]([N+]3(C)CCCCC3)[C@@H]4OC(C)=O)[C@@]2(C)C[C@@H]1N1CCCCC1,Potency,[4],inactive
same,Potency,[7],inactive
same,Potency,[5],inactive
same,outcome,[8],inactive
same,outcome,[6],inactive
same,Potency,[9],inactive
CCOC(=O)[C@H](CCc1ccccc1)N[C@@H](C)C(=O)N1[C@H](C(=O)O)C[C@@H]2CCC[C@@H]21,Potency,[4],inactive
same,Potency,[7],inactive
same,Potency,[5],inactive
same,outcome,[8],inactive
same,outcome,[6],inactive
same,Potency,[9],inactive
Nc1ccc(S(=O)(=O)Nc2cnc3ccccc3n2)cc1,Potency,[4],inactive
same,Potency,[5],inactive
same,outcome,[8],inactive
same,outcome,[6],inactive
O=c1[nH]c(=O)n([C@H]2C[C@H](O)[C@@H](CO)O2)cc1F,Potency,[4],inactive
same,Potency,[7],inactive
same,Potency,[5],inactive
same,outcome,[8],inactive
same,Potency,[9],inactive
NC(N)=NCc1cccc(I)c1,outcome,[10],inactive
same,outcome,[11],inactive
same,outcome,[12],inactive
same,outcome,[13],inactive
same,outcome,[14],inactive
same,outcome,[6],inactive
same,outcome,[15],inactive
Cc1ccc(O)c([C@H](CCN(C(C)C)C(C)C)c2ccccc2)c1,Potency,[4],inactive
same,Potency,[5],inactive
same,outcome,[8],inactive
CN1CCN(CCC(=O)N2c3ccccc3Sc3ccc(C(F)(F)F)cc32)CC1,Potency,[4],inactive
same,Potency,[5],inactive
same,outcome,[8],inactive
CCC(CC)(CC(=O)Nc1cccc(/C=C/c2nc(C3CCC3)cs2)c1)C(=O)O,Potency,[1],inactive
same,outcome,[3],inactive
same,Potency,[16],inactive
same,Potency,[17],inactive
same,Potency,[4],inactive
same,Potency,[5],inactive
same,outcome,[6],inactive
same,Potency,[9],inactive
C[C@H]1O[C@@H](O[C@H]2CC[C@@]3(C)[C@H](CC[C@@H]4[C@@H]3C[C@@H](O)[C@]3(C)[C@@H](C5=CC(=O)OC5)CC[C@]43O)C2)C[C@H](O)[C@@H]1O[C@H]1C[C@H](O)[C@H](O[C@H]2C[C@H](O)[C@H](O[C@@H]3O[C@H](CO)[C@@H](O)[C@H](O)[C@H]3O)[C@@H](C)O2)[C@@H](C)O1,outcome,[3],inactive
same,Potency,[16],inactive
same,Potency,[17],0.415 µM (active)
same,Potency,[4],0.528 µM (active)
same,Potency,[5],inactive
same,outcome,[8],inactive
same,Potency,[9],inactive
